# From PMC7862700, “An all-to-all approach to the identification of sequence-specific readers for epigenetic DNA modifications on cytosine”
# How the values were obtained:
# Experiment in all cases: DAPPL (digital affinity profiling via proximity ligation, sequencing); 10 mM Tris-HCl pH 7.5, 50 mM NaCl, 1 mM DTT, 4% glycerol, room temperature, 30 min; GST-TFs on glutathione beads, 16-mer random dsDNA library, 0.1% formaldehyde crosslink after washing; high values mean tight binding
# [1] = target: HSF1 (Homo sapiens, UniProt Q00613 1-529); settings: protein: recombinant; tags: N-terminal GST; chain copies: 3; dsDNA, one strand shown
# HSF1, sequence (Q00613 whole entry, the tested form may be a part): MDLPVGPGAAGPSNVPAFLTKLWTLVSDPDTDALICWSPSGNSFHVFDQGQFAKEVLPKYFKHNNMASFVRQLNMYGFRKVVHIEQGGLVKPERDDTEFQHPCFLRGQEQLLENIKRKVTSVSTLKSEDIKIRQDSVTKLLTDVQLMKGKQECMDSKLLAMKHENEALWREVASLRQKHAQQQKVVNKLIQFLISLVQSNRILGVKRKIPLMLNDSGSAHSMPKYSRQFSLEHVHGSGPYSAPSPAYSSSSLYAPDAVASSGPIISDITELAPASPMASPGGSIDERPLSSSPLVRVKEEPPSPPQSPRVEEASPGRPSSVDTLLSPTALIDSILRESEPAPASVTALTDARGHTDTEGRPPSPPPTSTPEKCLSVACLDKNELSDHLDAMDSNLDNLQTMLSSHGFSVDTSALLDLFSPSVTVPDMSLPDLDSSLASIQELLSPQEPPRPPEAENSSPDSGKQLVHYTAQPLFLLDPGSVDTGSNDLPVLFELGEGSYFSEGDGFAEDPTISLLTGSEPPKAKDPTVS
# In short: (§1)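 Yeast served to express human transcription factors as GST fusions, which were then captured on glutathione beads and labelled with DNA barcodes. Pooled with a tag-only sample, they were incubated with 200 nmole of a 16-mer random double-stranded DNA library for 30 min at room temperature in Tris/NaCl/DTT/glycerol buffer, washed, crosslinked with 0.1% formaldehyde, ligated by proximity, amplified by PCR and sequenced. Dividing each hexamer's read frequency for a factor by its frequency for the tag-only sample gives the binding signal.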
# [2] = target: ELF4 (Homo sapiens, UniProt Q99607 1-663); settings: protein: recombinant; tags: N-terminal GST; dsDNA, one strand shown
# ELF4, sequence (Q99607 whole entry): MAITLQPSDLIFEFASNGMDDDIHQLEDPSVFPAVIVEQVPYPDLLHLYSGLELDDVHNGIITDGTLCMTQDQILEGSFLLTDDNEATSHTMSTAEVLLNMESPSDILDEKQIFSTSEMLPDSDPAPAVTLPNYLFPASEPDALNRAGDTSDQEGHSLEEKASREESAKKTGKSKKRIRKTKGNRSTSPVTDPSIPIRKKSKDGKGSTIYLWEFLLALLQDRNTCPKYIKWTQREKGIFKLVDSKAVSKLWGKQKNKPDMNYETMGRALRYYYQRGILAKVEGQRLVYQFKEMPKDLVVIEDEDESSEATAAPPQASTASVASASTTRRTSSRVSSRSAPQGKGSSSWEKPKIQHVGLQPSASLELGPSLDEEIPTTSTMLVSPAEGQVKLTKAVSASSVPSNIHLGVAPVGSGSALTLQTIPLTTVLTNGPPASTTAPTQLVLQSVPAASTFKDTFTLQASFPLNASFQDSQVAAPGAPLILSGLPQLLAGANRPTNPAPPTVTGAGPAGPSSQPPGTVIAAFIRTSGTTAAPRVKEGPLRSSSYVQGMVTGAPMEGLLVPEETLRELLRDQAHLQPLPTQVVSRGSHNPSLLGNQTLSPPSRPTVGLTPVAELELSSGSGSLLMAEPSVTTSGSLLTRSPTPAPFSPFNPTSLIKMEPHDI
# In short: as §1
# [3] = target: T1, ERF (Homo sapiens, UniProt P50548 1-548); settings: protein: recombinant; tags: N-terminal GST; dsDNA, one strand shown
# T1 sequence: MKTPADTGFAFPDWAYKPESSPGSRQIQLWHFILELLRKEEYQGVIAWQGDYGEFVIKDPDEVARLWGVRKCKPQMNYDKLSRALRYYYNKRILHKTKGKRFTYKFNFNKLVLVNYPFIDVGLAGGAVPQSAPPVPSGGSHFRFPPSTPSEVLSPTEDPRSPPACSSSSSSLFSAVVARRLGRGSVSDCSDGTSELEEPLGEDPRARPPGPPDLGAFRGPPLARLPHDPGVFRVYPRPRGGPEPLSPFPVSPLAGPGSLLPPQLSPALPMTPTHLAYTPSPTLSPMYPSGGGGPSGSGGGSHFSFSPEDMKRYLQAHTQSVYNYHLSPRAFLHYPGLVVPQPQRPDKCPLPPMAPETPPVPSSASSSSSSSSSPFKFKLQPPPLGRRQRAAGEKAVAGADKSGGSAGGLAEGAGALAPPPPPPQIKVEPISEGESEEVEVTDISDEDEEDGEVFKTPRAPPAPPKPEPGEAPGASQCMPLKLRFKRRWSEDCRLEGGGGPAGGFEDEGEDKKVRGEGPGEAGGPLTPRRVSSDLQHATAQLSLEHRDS
# In short: as §1
# [4] = target: T2, ETV3L (Homo sapiens, UniProt Q6ZN32 1-361); settings: protein: recombinant; tags: N-terminal GST; dsDNA, one strand shown
# T2 sequence: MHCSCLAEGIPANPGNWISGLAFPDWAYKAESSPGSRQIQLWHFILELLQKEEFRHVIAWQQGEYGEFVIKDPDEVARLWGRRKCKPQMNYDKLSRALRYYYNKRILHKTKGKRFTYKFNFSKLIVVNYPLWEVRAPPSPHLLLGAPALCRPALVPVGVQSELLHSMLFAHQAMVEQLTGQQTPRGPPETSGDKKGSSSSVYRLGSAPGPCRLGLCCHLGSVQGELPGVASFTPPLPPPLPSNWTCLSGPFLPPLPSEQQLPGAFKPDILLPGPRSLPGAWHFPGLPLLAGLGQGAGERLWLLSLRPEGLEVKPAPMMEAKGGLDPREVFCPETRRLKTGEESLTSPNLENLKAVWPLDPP
# In short: as §1
# [5] = target: T3, ETV7 (Homo sapiens, UniProt Q9Y603 1-341); settings: protein: recombinant; tags: N-terminal GST; dsDNA, one strand shown
# T3 sequence: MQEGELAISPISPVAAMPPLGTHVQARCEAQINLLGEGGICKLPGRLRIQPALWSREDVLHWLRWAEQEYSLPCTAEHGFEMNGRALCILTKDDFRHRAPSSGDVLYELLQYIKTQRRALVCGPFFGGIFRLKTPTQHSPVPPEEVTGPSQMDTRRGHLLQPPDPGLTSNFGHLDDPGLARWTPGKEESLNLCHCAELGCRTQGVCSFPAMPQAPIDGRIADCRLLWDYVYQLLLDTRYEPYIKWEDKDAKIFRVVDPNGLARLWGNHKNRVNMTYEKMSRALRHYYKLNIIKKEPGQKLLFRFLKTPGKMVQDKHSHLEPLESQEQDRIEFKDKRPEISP
# In short: as §1
# [6] = target: CRX (Homo sapiens, UniProt O43186 1-299); settings: protein: recombinant; tags: N-terminal GST; dsDNA, one strand shown
# CRX, sequence (O43186 whole entry): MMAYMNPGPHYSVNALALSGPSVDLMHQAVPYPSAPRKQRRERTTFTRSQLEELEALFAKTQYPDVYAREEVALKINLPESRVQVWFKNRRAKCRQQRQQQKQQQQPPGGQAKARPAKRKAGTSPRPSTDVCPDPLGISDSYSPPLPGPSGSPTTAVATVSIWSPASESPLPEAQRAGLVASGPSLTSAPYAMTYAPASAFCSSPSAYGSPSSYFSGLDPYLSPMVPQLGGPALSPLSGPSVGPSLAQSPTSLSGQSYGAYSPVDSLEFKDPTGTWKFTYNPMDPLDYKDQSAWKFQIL
# In short: as §1
# [7] = target: T4, ELK3 (Homo sapiens, UniProt P41970 1-407); settings: protein: recombinant; tags: N-terminal GST; dsDNA, one strand shown
# T4 sequence: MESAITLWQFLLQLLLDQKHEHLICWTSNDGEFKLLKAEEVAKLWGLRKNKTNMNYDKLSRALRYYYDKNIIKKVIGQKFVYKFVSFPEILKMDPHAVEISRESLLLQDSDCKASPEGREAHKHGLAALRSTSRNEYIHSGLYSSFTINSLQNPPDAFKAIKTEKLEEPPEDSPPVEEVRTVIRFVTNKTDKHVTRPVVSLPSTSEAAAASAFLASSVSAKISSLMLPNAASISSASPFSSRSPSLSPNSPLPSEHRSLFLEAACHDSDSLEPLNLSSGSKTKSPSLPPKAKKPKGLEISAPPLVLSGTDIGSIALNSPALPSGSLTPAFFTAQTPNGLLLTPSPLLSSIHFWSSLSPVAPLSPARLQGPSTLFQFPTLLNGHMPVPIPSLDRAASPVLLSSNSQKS
# In short: as §1
# [8] = target: T5, ELK4 (Homo sapiens, UniProt P28324-2 1-405); settings: protein: recombinant; tags: N-terminal GST; dsDNA, one strand shown
# T5 sequence: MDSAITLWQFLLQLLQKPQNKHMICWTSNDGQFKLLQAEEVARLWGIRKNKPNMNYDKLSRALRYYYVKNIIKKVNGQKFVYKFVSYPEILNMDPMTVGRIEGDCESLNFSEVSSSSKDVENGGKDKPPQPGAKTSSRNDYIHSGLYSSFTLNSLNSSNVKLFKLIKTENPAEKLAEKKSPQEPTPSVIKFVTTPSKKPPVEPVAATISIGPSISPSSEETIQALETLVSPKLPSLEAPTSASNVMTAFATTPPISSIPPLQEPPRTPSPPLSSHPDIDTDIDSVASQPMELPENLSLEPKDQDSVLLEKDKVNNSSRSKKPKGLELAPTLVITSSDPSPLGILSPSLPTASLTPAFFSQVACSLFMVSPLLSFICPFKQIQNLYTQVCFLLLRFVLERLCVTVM
# In short: as §1
# [9] = target: T6, ELF5 (Homo sapiens, UniProt Q9UKW6-2 1-255); settings: protein: recombinant; tags: N-terminal GST; dsDNA, one strand shown
# T6 sequence: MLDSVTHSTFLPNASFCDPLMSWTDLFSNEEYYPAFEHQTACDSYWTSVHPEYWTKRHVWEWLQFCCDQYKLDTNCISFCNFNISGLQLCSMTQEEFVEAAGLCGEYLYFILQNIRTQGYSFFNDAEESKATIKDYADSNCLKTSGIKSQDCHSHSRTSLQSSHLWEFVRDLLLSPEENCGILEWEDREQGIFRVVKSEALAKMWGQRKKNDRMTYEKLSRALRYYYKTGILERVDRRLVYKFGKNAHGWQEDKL
# In short: as §1
# [10] = target: T7, EHF (Homo sapiens, UniProt Q9NZC4 1-300); settings: protein: recombinant; tags: N-terminal GST; dsDNA, one strand shown
# T7 sequence: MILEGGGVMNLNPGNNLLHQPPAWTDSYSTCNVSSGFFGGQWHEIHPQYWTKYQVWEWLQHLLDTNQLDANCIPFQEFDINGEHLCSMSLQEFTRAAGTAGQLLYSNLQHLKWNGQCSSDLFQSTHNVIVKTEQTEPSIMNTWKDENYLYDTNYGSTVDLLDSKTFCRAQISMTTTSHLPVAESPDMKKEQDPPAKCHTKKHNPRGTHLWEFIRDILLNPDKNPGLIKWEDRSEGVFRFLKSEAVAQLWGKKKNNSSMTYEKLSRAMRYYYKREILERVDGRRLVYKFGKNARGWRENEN
# In short: as §1
# [11] = target: T8, SPIC (Homo sapiens, UniProt Q8N5J4 1-248); settings: protein: recombinant; tags: N-terminal GST; dsDNA, one strand shown
# T8 sequence: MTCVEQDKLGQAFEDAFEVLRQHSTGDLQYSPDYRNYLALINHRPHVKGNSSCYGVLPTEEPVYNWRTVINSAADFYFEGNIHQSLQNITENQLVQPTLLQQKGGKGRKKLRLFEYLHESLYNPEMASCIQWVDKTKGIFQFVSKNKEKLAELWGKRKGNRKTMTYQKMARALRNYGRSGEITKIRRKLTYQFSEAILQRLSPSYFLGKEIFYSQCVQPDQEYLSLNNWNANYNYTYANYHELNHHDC
# In short: as §1
# [12] = target: T9, GABPA (Homo sapiens, UniProt Q06546 1-454); settings: protein: recombinant; tags: N-terminal GST; dsDNA, one strand shown
# T9 sequence: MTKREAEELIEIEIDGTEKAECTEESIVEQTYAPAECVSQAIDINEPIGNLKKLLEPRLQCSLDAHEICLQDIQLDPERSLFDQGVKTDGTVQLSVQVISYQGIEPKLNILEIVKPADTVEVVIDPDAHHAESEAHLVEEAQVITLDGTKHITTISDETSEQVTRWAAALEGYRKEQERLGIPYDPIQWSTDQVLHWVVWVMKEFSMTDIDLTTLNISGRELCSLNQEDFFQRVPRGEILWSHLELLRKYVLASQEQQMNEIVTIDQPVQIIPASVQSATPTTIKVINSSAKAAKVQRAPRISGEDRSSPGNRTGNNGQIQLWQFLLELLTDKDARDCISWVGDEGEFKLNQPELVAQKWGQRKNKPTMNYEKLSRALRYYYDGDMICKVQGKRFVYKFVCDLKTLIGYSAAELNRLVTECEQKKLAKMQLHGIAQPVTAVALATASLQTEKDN
# In short: as §1
sequence,measurement,setting,value
ACGAAG,binding signal,[1],"1.06 fold enrichment (6-mer frequency, TF over GST control)"
same,binding signal,[2],"1.01 fold enrichment (6-mer frequency, TF over GST control)"
same,binding signal,[3],"1.02 fold enrichment (6-mer frequency, TF over GST control)"
same,binding signal,[4],"1 fold enrichment (6-mer frequency, TF over GST control)"
same,binding signal,[5],"1.07 fold enrichment (6-mer frequency, TF over GST control)"
TCAGAA,binding signal,[1],"1.26 fold enrichment (6-mer frequency, TF over GST control)"
same,binding signal,[2],"1 fold enrichment (6-mer frequency, TF over GST control)"
same,binding signal,[6],"1.12 fold enrichment (6-mer frequency, TF over GST control)"
AGATAT,binding signal,[7],"1 fold enrichment (6-mer frequency, TF over GST control)"
same,binding signal,[1],"1.1 fold enrichment (6-mer frequency, TF over GST control)"
same,binding signal,[8],"1.04 fold enrichment (6-mer frequency, TF over GST control)"
same,binding signal,[6],"1.06 fold enrichment (6-mer frequency, TF over GST control)"
same,binding signal,[9],"1.06 fold enrichment (6-mer frequency, TF over GST control)"
CTAGGA,binding signal,[10],"1.01 fold enrichment (6-mer frequency, TF over GST control)"
same,binding signal,[1],"1.08 fold enrichment (6-mer frequency, TF over GST control)"
same,binding signal,[11],"1.01 fold enrichment (6-mer frequency, TF over GST control)"
ATCAGA,binding signal,[12],"1.11 fold enrichment (6-mer frequency, TF over GST control)"
same,binding signal,[1],"1.09 fold enrichment (6-mer frequency, TF over GST control)"
same,binding signal,[8],"1.05 fold enrichment (6-mer frequency, TF over GST control)"
same,binding signal,[6],"1.25 fold enrichment (6-mer frequency, TF over GST control)"
